The source made the active and inactive calls. Calls come from the whole dose curve; as a rule, active = well fitted curve in the direction sought with a large enough effect in the repeat runs; inconclusive = weak or mixed curves; inactive = flat fitted curve, though single readings scatter.
assay: qHTS assay to test for compound auto fluorescence at 590 nm (red) in HepG2 cell free culture (AID 720684); conditions: cell-free medium autofluorescence, red 540/590 nm; series mostly up to 91.3 µM
Method in brief: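 Auto fluorescence equivalency versus Rose Bengal sodium, red channel Ex/Em 540/590 nm; compounds in cell-free MEM/10% FBS; DMSO vehicle control.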

SMILES	outcome
COP(=O)(OC)C(O)C(Cl)(Cl)Cl (stereo unspecified)	inactive
Cc1cc(Cl)ccc1OCC(=O)O	inactive
CCCC[n+]1ccccc1C	inactive
O=C(O)COc1ccc(Cl)cc1Cl	inactive
CC(=O)[O][Hg][c]1ccccc1	inactive
O=C(O)C(Cl)Cl	inactive
CCCC[n+]1ccc(C)cc1	inactive
O=c1nc(O)n(Cl)c(=O)n1Cl	inactive
CCCCCCCCCCCCCC[P+](CCCCCC)(CCCCCC)CCCCCC	inactive
CCC(=O)C(CC(C)N(C)C)(c1ccccc1)c1ccccc1 (stereo unspecified)	inactive
O=C(O)C(Cl)(Cl)Cl	inactive
CCC[N+]1(C)CCCC1	inactive
O=C(O)CC(O)(CC(=O)O)C(=O)O	inactive
CC(Cl)(Cl)C(=O)O	inactive
Nc1ccc(Cl)cc1	inactive
O=C(O)CCl	inactive

SMILES	outcome
CCCCn1cc[n+](C)c1C	inactive
CC[N+](CC)(CC)CC	inactive
O=C(O)c1nc(Cl)ccc1Cl	inactive
Cc1cc(Cl)ccc1N	inactive
CCCCCCCCCCn1cc[n+](C)c1	inactive
COc1ccc(N)cc1	inactive
Nc1ccccc1	inactive
CCCC[n+]1ccccc1	inactive
CC(=O)O	inactive
O=c1[nH]c(=O)n(Cl)c(=O)n1Cl	inactive
O=P1(N(CCCl)CCCl)NCCCO1 (stereo unspecified)	inactive
Cc1cc(-c2ccc(N)c(C)c2)ccc1N	inactive
C1CCC(NC2CCCCC2)CC1	inactive
COCC(=O)N(c1c(C)cccc1C)C(C)C(=O)OC (stereo unspecified)	inactive
CN(C)[C@@H]1C(=O)C(C(N)=O)=C(O)[C@@]2(O)C(=O)C3=C(O)c4c(O)cccc4[C@@](C)(O)[C@H]3[C@H](O)[C@@H]12	inactive
CCCn1cc[n+](C)c1	inactive

assay: qHTS assay to test for compound auto fluorescence at 460 nm (blue) in HepG2 cell free culture (AID 720685); conditions: Cell-free culture medium, blue autofluorescence 405/460 nm; series mostly up to 91.3 µM
Method in brief: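 Cell-free plates of MEM plus 10% FBS received 23 nL compound or DMSO vehicle; blue-channel (405/460 nm) intensity scored against triamterene as reference fluorophore.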

SMILES	outcome
COP(=O)(OC)C(O)C(Cl)(Cl)Cl (stereo unspecified)	inactive
Cc1cc(Cl)ccc1OCC(=O)O	inactive
CCCC[n+]1ccccc1C	inactive
O=C(O)COc1ccc(Cl)cc1Cl	inactive
CC(=O)[O][Hg][c]1ccccc1	inactive
O=C(O)C(Cl)Cl	inactive
CCCC[n+]1ccc(C)cc1	inactive
O=c1nc(O)n(Cl)c(=O)n1Cl	inactive
CCCCCCCCCCCCCC[P+](CCCCCC)(CCCCCC)CCCCCC	inactive
CCC(=O)C(CC(C)N(C)C)(c1ccccc1)c1ccccc1 (stereo unspecified)	inactive
O=C(O)C(Cl)(Cl)Cl	inactive
CCC[N+]1(C)CCCC1	inactive
O=C(O)CC(O)(CC(=O)O)C(=O)O	inactive
CC(Cl)(Cl)C(=O)O	inactive
Nc1ccc(Cl)cc1	inactive
O=C(O)CCl	inactive

SMILES	outcome
CCCCn1cc[n+](C)c1C	inactive
CC[N+](CC)(CC)CC	inactive
O=C(O)c1nc(Cl)ccc1Cl	inactive
Cc1cc(Cl)ccc1N	inactive
CCCCCCCCCCn1cc[n+](C)c1	inactive
COc1ccc(N)cc1	inactive
Nc1ccccc1	inactive
CCCC[n+]1ccccc1	inactive
CC(=O)O	inactive
O=c1[nH]c(=O)n(Cl)c(=O)n1Cl	inactive
O=P1(N(CCCl)CCCl)NCCCO1 (stereo unspecified)	inactive
Cc1cc(-c2ccc(N)c(C)c2)ccc1N	inactive
C1CCC(NC2CCCCC2)CC1	inactive
COCC(=O)N(c1c(C)cccc1C)C(C)C(=O)OC (stereo unspecified)	inactive
CN(C)[C@@H]1C(=O)C(C(N)=O)=C(O)[C@@]2(O)C(=O)C3=C(O)c4c(O)cccc4[C@@](C)(O)[C@H]3[C@H](O)[C@@H]12	inactive
CCCn1cc[n+](C)c1	inactive

assay: qHTS assay to test for compound auto fluorescence at 535 nm (green) in HepG2 cell free culture (AID 720686); conditions: Cell-free medium, green autofluorescence 485/535 nm; series mostly up to 91.3 µM

SMILES	outcome
COP(=O)(OC)C(O)C(Cl)(Cl)Cl (stereo unspecified)	inactive
Cc1cc(Cl)ccc1OCC(=O)O	inactive
CCCC[n+]1ccccc1C	inactive
O=C(O)COc1ccc(Cl)cc1Cl	inactive
CC(=O)[O][Hg][c]1ccccc1	inactive
O=C(O)C(Cl)Cl	inactive
CCCC[n+]1ccc(C)cc1	inactive
O=c1nc(O)n(Cl)c(=O)n1Cl	inactive
CCCCCCCCCCCCCC[P+](CCCCCC)(CCCCCC)CCCCCC	inactive
CCC(=O)C(CC(C)N(C)C)(c1ccccc1)c1ccccc1 (stereo unspecified)	inactive
O=C(O)C(Cl)(Cl)Cl	inactive
CCC[N+]1(C)CCCC1	inactive
O=C(O)CC(O)(CC(=O)O)C(=O)O	inactive
CC(Cl)(Cl)C(=O)O	inactive
Nc1ccc(Cl)cc1	inactive
O=C(O)CCl	inactive

SMILES	outcome
CCCCn1cc[n+](C)c1C	inactive
CC[N+](CC)(CC)CC	inactive
O=C(O)c1nc(Cl)ccc1Cl	inactive
Cc1cc(Cl)ccc1N	inactive
CCCCCCCCCCn1cc[n+](C)c1	inactive
COc1ccc(N)cc1	inactive
Nc1ccccc1	inactive
CCCC[n+]1ccccc1	inactive
CC(=O)O	inactive
O=c1[nH]c(=O)n(Cl)c(=O)n1Cl	inactive
O=P1(N(CCCl)CCCl)NCCCO1 (stereo unspecified)	inactive
Cc1cc(-c2ccc(N)c(C)c2)ccc1N	inactive
C1CCC(NC2CCCCC2)CC1	inactive
COCC(=O)N(c1c(C)cccc1C)C(C)C(=O)OC (stereo unspecified)	inactive
CN(C)[C@@H]1C(=O)C(C(N)=O)=C(O)[C@@]2(O)C(=O)C3=C(O)c4c(O)cccc4[C@@](C)(O)[C@H]3[C@H](O)[C@@H]12	inactive
CCCn1cc[n+](C)c1	inactive

Source: PubChem BioAssay (Tox21)
